Sampled rows, rich in hits. Any-hit rate of the full collection: about 2.4%.
D2 antagonist: antagonists of human D2 dopamine receptor. HEK293 TREx D2 cells, calcium flux, dopamine EC80. P14416. inhibition, % at 10 µM. actives 2% (n = 340,000). AID 485344; in the data active = inhibition above about 30%; inactive = below that, where a call was filed; note: 0% is about no effect
Target sequence (P14416 whole entry, looked up): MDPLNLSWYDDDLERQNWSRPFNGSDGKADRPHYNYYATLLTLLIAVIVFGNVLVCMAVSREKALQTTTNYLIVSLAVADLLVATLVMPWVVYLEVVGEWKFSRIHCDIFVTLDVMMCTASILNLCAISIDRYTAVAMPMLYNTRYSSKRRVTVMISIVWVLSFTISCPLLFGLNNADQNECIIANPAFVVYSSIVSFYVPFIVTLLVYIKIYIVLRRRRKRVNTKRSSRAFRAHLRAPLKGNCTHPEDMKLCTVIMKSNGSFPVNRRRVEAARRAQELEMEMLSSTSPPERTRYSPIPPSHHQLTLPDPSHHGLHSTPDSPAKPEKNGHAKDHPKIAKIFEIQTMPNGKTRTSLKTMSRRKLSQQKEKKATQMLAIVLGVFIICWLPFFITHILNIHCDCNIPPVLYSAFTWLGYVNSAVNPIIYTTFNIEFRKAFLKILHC
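Overnight-induced (tetracycline, 30 C) HEK293 T-REx cells carrying force-coupled D2 receive a no-wash calcium dye, then compound, then EC80 dopamine at 180 s; signals are read kinetically throughout.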
D2 PAM-1: D2 dopamine receptor (human) potentiation; P14416; HEK293 T-REx D2, calcium flux, EC20 dopamine potentiation; potentiation, % at 10 µM; actives 0.34% (n = 340,000); AID 485347;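 active = potentiation over 3 SD above the plate norm, cut at about 30% in these data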; note: 0% is about no effect
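Cells plated with tetracycline inducer and held overnight at 30 C; calcium dye loaded 30–90 min at room temperature; baseline taken, compound added and read 180 s; EC20 dopamine then added and read 180 s.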
D2 ag-1: human D2 receptor agonism in beta-arrestin assay. P14416. DiscoveRx PathHunter D2 beta-arrestin, luminescence, 90 min; 100% = 57 uM dopamine signal. activation, % (concentration not given with the values). actives 0.084% (n = 360,000); in the data active = activation above about 40%; inconclusive = between about 15% and that limit
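DiscoveRx PathHunter D2 beta-arrestin cells (2,100/well) attached overnight, then compound-stimulated 90 min at 37 C in HBSS/10 mM HEPES/0.1% Tween-20 buffer; beta-galactosidase complementation read by luminescence after 1 h at ambient temperature. Dopamine 57 uM final (EC100) as control.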
D2 ag-2: agonists of human D2 dopamine receptor; activation, % at 2 µM; HEK293 T-REx D2 cells, calcium flux agonist mode; actives 0.53% (n = 340,000);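 active = activation over 3 SD above normal in the single-dose calcium agonist read, cut at about 30% in these data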; note: 0% is about no effect
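Agonism scored from kinetic calcium signal (1 read/sec, 180 s) following compound pin transfer, after a 10 s baseline. Cells: HEK293 Trex line expressing inducible D2 receptor coupled to calcium, dye-loaded after overnight culture at 30 C.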
D2 PAM-2: positive allosteric modulators of human D2 dopamine receptor; P14416; DiscoveRx D2 beta-arrestin cells, luminescence, 90 min; 100% = 57 uM dopamine signal; actives 0.23% (n = 360,000); potentiation, % (concentration not given with the values); in the data active = potentiation above about 50%; inconclusive = mostly about 30% to 49%
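D2 cells co-treated with compound plus 50 nM dopamine (EC20) for 90 min at 37 deg C to detect potentiation. Beta-arrestin recruitment was read as enzyme-fragment luminescence after 1 h at ambient temperature. Full response was set by 57 uM dopamine.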
D3 arrestin ag: confirmation of human D3 dopamine receptor agonists, beta-arrestin. AID 720506. actives 4% (n = 2,300). Potency, µM (titrated, usually from 76.9 µM), for the others: at the highest dose activation, most hits filed as activators. shares compounds with D2 ag-2. DiscoveRx D3 beta-arrestin cells, luminescence, 90 min;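 note: potency is the fitted concentration of half-maximal effect; 100% = dopamine control response; nearly all actives have a fitted effect of over 70% in size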
D2 ag-3: activates human D2 dopamine receptor in D3 counterscreen; shares compounds with D2 ag-2; DiscoveRx PathHunter D2 beta-arrestin, luminescence, 90 min; response scale: percent relative to full dopamine signal; Potency, µM (highest dose often 76.9 µM), for inactives: top-dose activation, hits mostly activators; actives 5.9% (n = 2,300); AID 720507; note: potency is the fitted concentration of half-maximal effect; % of control where 0% means no effect; nearly all actives have a fitted effect of over 70% in size
* = called active by the depositor; ? = inconclusive; · = not tested or not shown. Unless noted, calls come from the whole dose curve; as a rule, active = well fitted activation curve with a large enough effect; inconclusive = small, poorly fitted or top-dose-only effect; inactive = flat fitted curve, though single readings scatter.

SMILES	D2 antagonist	D2 PAM-1	D2 ag-1	D2 ag-2	D2 PAM-2	D3 arrestin ag	D2 ag-3
CSC1=NSC2=NC(=O)/C(=C\c3cccs3)C(=N)N12	4	-5	-4	0	1	·	·
COC(=O)c1ccc(C(=O)OC)c(NC(=S)N2CCN(c3ccccn3)CC2)c1	15	-8	1	51*	1	6%	2%
CC(C)(C)C(=O)Nc1c(C(=O)N2CCN(c3ccc(F)cc3)CC2)oc2ccccc12	·	-8	·	0	·	·	·
COc1cc(C(=O)NCC(=O)NC(C)c2ccc(-n3ccnc3)cc2)cc(OC)c1OC (stereo not given)	-4	-3	4	0	16	·	·
COc1ccccc1CNC(=O)C1CCN(Cc2nc(-c3ccc(OC)c(OC)c3)oc2C)CC1	·	13	·	-1	·	·	·
COc1cccc(-n2c(SCc3ccccc3C)nc3c([nH]c4ccccc43)c2=O)c1	·	-4	·	1	·	·	·
O=C(CC1SC(N2CCCC2)=NC1=O)Nc1ccc(C(=O)NCCOc2ccccc2F)cc1 (stereo not given)	52*	-24	2	66*	-14	?	9%
COc1ccc(OCC(O)CN2CCN(c3ccccc3)CC2)cc1 (stereo not given)	-4	-22	?	89*	-25	?	?
CC(=O)Nc1ccccc1-c1nc2ccccc2n(CC(=O)c2ccc(Br)cc2)c1=O	·	-2	·	-2	·	·	·
Cc1cc(C)cc(N=c2c([N+](=O)[O-])nn(-c3ccc4c(c3)OCCO4)n2O)c1	-11	2	12	0	3	·	·
COc1ccc(OC)c(C2=NOC(C(=O)NCc3cccnc3)C2)c1 (stereo not given)	-17	3	-1	0	-2	·	·
CC1CCc2onc(C(=O)N3CCN(c4ccccc4)CC3)c2C1 (stereo not given)	·	·	·	-1	·	·	·
Cc1cc(=O)[nH]c(N2CCN(Cc3ccccc3)CC2)n1	-16	-14	6	40*	0	-12%	9%
O=C(c1ccccc1Cl)N1CCN(Cc2ccc3c(c2)OCO3)CC1	-6	10	-3	-2	-3	·	·
C/C(=N\NC(=O)c1ccc(Cn2cc(Br)cn2)o1)c1cccc(NC(=O)C(C)(C)C)c1	8	-5	-1	2	22	·	·
Cc1ccc(C2=NC(c3ccc(F)cc3)=Nc3ccc(C)cc3N2)cc1	·	3	·	2	·	·	·
CCOC(=O)CC(NC(=O)c1cc2cc(OC)ccc2oc1=O)c1ccc(OC)cc1 (stereo not given)	·	13	·	-1	·	·	·
COc1ccc(CCNC(=O)c2ccc3c(c2)N(Cc2ccccc2C)C(=O)c2ccccc2S3)cc1OC	·	6	·	1	·	·	·
CC(=O)NCCC(=O)Nc1cc(S(=O)(=O)N2CCCCC2)ccc1N1CCCCC1	15	-1	0	1	-5	8%	1%
COc1cccc(Cn2c(=O)n(Cc3ccccc3)c(=O)c3c2c2cc(OC)ccc2n3C)c1	·	3	·	·	·	·	·
Cc1ccc(NC(=O)CCN2C(=O)c3ccccc3C2=O)c(C)c1	·	·	-2	·	-9	·	·
CCc1nn2c(=O)cc(COC(=O)c3ccc(NC(=O)c4cccs4)cc3)nc2s1	·	-1	·	1	·	·	·
Cc1sc(NC(=O)c2ccco2)c(CN2CCN(c3ccccc3)CC2)c1C	17	-18	0	41*	-31	1%	5%
CCCN(CCC)C(=O)Cn1c(=O)n(-c2ccc(Cl)c(Cl)c2)c(=O)c2c(C)c(C(=O)N(C)C)sc21	·	4	·	0	·	·	·
COc1ccc2c(c1O)C(=O)c1ccccc1C2=O	4	-6	·	0	·	·	·
Cc1ccc(CN2CCN(c3ccccc3)CC2)o1	70*	-11	?	49*	2	24%	?
